According to PubChem BioAssay AID651956 (Broad Institute, 2012):
Measured potencies and affinities stand elsewhere. Inconclusive results are not listed. The source made the active and inactive calls.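 How the source made its calls: active means in every test run, a fitted half-maximal concentration for signal decrease at or below twice the highest tested concentration; inconclusive means runs disagree, flat 30 to 70% decrease, or poor fit; inactive means the rest.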

Experiment: miR-122 activators in hepatoma reporter cells, dose response, cell-based, Huh7 psiCHECK-miR122, Renilla luciferase, cherry-picked (AID 651956);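 further: Renilla luciferase from a miR-122 sensor reporter so lower signal means miR-122 activation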
Conditions: 48 h; series mostly up to 35 µM

outcome, inactive:
COc1ccc(N2CCc3c(C)nc4c(OC)cc(OC)cc4c32)c(OC)c1
O=C(N[C@H]1CC[C@H](CCn2cc(C3(O)CCCC3)nn2)O[C@H]1CO)c1ccccc1F
COc1ccccc1CNc1nc(Nc2ccccc2Cl)c2sccc2n1
CC(C)C(=O)Nc1ccc2c(c1)C(=O)N(C)[C@@H]1CC[C@H](CC(=O)NCC3CC3)O[C@H]1CO2
COc1ccc(C(=O)N2C[C@H]3[C@@H](c4ccccc42)[C@@H](CO)N3C(=O)Cc2ccccn2)cc1
CCCNC(=O)C[C@H]1CC[C@H]2[C@H](COc3ccc(NC(=O)c4ccc(C(F)(F)F)cc4)cc3C(=O)N2C)O1
CCOC(=O)CSc1nnnn1-c1cccc2ccccc12
C[C@H](CO)N1C[C@H](C)[C@H](CN(C)Cc2ccccc2)Oc2cc(/C=C/c3ccccc3)ccc2S1(=O)=O
CC(=O)Nc1ccc2c(c1)C(=O)N(C)[C@@H]1CC[C@@H](CC(=O)NCc3ccc(Cl)cc3)O[C@H]1CO2
CN1C(=O)c2cc(NC(=O)c3cccs3)ccc2OC[C@H]2O[C@H](CC(=O)NCCN3CCCCC3)CC[C@H]21
N#Cc1c(N)nc2c(c1-c1cccs1)CCCC2
CN(Cc1ccccc1)C(=O)COC(=O)c1ccccc1Nc1ccccc1
CCCNC(=O)Nc1ccc2c(c1)C(=O)N(C)[C@@H]1CC[C@@H](CC(=O)NCC3CCCCC3)O[C@@H]1CO2
COCCNC(=O)C[C@@H]1CC[C@@H]2[C@H](COc3ccc(NS(=O)(=O)c4ccc(Cl)cc4)cc3C(=O)N2C)O1
CCOC(=O)C1CCN(C(c2cccnc2)c2c(NC(=O)c3ccco3)sc(C)c2C)CC1 (stereo not drawn)
COCCNC(=O)C[C@H]1CC[C@@H]2[C@H](COc3ccc(NC(=O)C4CCOCC4)cc3C(=O)N2C)O1
FC(F)(F)c1cnc(N2CCCN(C(=S)Nc3ccccc3)CC2)c(Cl)c1
CCCC(=O)Nc1ccc2c(c1)C(=O)N(C)[C@@H]1CC[C@H](CC(=O)Nc3cn(C)nc3C)O[C@@H]1CO2
COc1ccc(OC)c(Nc2cc(C)nc3ccc(C)cc23)c1
OC[C@H]1[C@@H](c2ccccc2)[C@@H](CNCC2CCC2)N1CC1CC1
CCN(C[C@H]1N[C@H](CO)[C@H]1c1ccc(-c2ccc(F)cc2)cc1)C(=O)COC
O=C(CC(F)(F)F)N1C[C@@H]2[C@H](c3ccccc31)[C@@H](CO)N2C(=O)C1CCCC1
O=CN1CCN(C(=O)c2ccccc2F)CC1
O=C(C1CC1)N(CCN(C(=O)C1CC1)c1ccccc1)c1ccccc1
CNC(=O)C[C@@H]1CC[C@@H]2[C@@H](COc3ccc(NC(=O)NC(C)C)cc3C(=O)N2C)O1
Cn1c(NC(=O)c2ccco2)c(-c2ccccc2Cl)c(=O)c2ccccc21
O=C(c1cccc(F)c1)N1C[C@@H]2[C@H](c3ccccc31)[C@H](CO)N2C(=O)Cc1ccccc1
O=C(NC[C@H]1[C@H](c2ccccc2)[C@@H](CO)N1Cc1ccccn1)C1CC1
COc1ccc2c(c1)C(C)=CC(C)(C)N2C(=O)CNCc1ccc2c(c1)OCO2
CCOc1cc(C(=O)NC(C)COC)cc(OCC)c1OCC (stereo not drawn)
CNC(=O)C[C@H]1CC[C@@H]2[C@H](COc3ccc(NC(=O)NC(C)C)cc3C(=O)N2C)O1
CN1C(=O)c2cc(NC(=O)c3ccc(C(F)(F)F)cc3)ccc2OC[C@@H]2O[C@@H](CC(=O)NCc3ccc4c(c3)OCO4)CC[C@H]21
C=CCNC(=S)NNC(=O)Cn1c(-c2ccccc2)cc(=O)n2ncnc12
COC(=O)C[C@H]1CC[C@@H]2[C@@H](COc3ccc(NC(=O)Nc4cccc(F)c4)cc3C(=O)N2C)O1
COc1cccc(CNC(=O)C[C@H]2CC[C@@H]3[C@@H](COc4ccc(NC(C)=O)cc4C(=O)N3C)O2)c1
CNC(=O)C[C@@H]1CC[C@H]2[C@@H](COc3ccc(NC(=O)c4ccc(C(F)(F)F)cc4)cc3C(=O)N2C)O1
N#CC1=C(N)Oc2c(ccc3cccnc23)C1c1ccccc1 (stereo not drawn)
CC(C)C(=O)Nc1ccc2c(c1)C(=O)N(C)[C@H]1CC[C@@H](CC(=O)NCCCN(C)C)O[C@H]1CO2
